Measured values: the supplement of paper PMC10849652
The full data set covers some 7,900 targets. This sample favours those with a hit. About 0.6% of all pairs of compound and target were hits.

Legend:
Experiment in all cases: log2 fold change, soluble protein after heating vs DMSO (PISA); higher = thermal stabilisation; K562 cells, 10 uM, 30 min; active = over 0.2 and 3.5 SD of the protein, either way, in both replicates (recomputed)
[1] = compound: NC(=O)Nc1cc(-c2cccc(F)c2)sc1C(=O)N[C@H]1CCCNC1
Outline: (§1)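 Soluble protein was defined as the supernatant after 21,000xg for 90 min. It came from K562 cells at 2×10^6 cells/mL given 10 μM compound for 30 min, heated in aliquots for 3 min across 48°C-58°C, pooled, and extracted in PBS with 0.5% NP-40 at 4°C, and was quantified by TMTpro 16plex LC-MS/MS with equalised channel sums. Thermal stability against control samples, from duplicates, is reported as log2 fold change.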

[2] = compound: NC(=O)c1cnc(N[C@@H]2CCCC[C@@H]2N)nc1Nc1cccc(-n2nccn2)c1
Outline: as §1

[3] = compound: NC1(c2ccc(-c3nc4ccn5c(=O)[nH]nc5c4cc3-c3ccccc3)cc2)CCC1
Outline: as §1

[4] = compound: NCC(=O)Nc1ccc(-n2nc(C(F)(F)F)cc2-c2ccc3c(ccc4ccccc43)c2)cc1
Outline: as §1

entinostat = compound: Nc1ccccc1NC(=O)c1ccc(CNC(=O)OCc2cccnc2)cc1 [entinostat]
Outline: as §1

vorinostat = compound: O=C(CCCCCCC(=O)Nc1ccccc1)NO [vorinostat]
Outline: as §1

citarinostat = compound: O=C(CCCCCCNC(=O)c1cnc(N(c2ccccc2)c2ccccc2Cl)nc1)NO [citarinostat]
Outline: as §1

silmitasertib = compound: O=C(O)c1ccc2c(c1)nc(Nc1cccc(Cl)c1)c1ccncc12 [silmitasertib]
Outline: as §1

[5] = compound: O=C1NC(=O)C(c2cnc3ccccn23)=C1c1cn2c3c(cc(F)cc13)CN(C(=O)N1CCCCC1)CC2
Outline: as §1

[6] = compound: c1cc(OCCN2CCCCC2)cc(-c2n[nH]c3ccc(-c4nnc[nH]4)cc23)c1
Outline: as §1

Measured: log2 fold change

GEMIN2 (UniProt O14893)
UniProt O14893, sequence (O14893 whole entry, looked up): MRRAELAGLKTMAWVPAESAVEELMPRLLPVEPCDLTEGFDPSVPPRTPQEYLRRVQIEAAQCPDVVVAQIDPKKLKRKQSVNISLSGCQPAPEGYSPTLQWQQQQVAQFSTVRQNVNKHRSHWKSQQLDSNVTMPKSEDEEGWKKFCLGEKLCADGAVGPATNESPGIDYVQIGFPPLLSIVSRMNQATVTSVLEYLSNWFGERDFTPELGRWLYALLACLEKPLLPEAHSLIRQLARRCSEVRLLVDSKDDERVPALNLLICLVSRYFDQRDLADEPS
inactive: [1] -0.05 | [2] -0.015 | [3] 0.017 | [4] -0.116 | entinostat -0.055 | vorinostat 0.102 | citarinostat -0.103 | silmitasertib 0.038 | [6] 0.073
active: [5] 0.375

HSD17B12 (UniProt Q53GQ0)
UniProt Q53GQ0, sequence (Q53GQ0 whole entry, looked up): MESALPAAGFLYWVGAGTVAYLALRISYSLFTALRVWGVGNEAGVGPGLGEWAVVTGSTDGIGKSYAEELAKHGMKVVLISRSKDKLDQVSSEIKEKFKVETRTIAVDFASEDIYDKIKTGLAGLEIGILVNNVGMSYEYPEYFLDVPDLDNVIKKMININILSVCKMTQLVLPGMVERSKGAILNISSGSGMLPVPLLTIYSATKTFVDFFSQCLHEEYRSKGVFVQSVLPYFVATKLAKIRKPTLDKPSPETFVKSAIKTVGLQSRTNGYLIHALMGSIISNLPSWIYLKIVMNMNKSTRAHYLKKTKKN
inactive: [1] -0.031 | [2] 0.005 | [3] -0.049 | [4] 0.066 | entinostat -0.02 | vorinostat -0.014 | citarinostat 0.14 | silmitasertib 0.037 | [5] -0.146 | [6] -0.082

HEATR5B (UniProt Q9P2D3)
inactive: [1] 0.01 | [2] 0.012 | [3] -0.152 | [4] -0.028 | entinostat -0.03 | vorinostat -0.008 | citarinostat 0 | silmitasertib -0.053 | [5] 0.083 | [6] 0.056

GATD1 (UniProt Q8NB37)
active: [5] -0.673
inactive: [1] 0.012 | [2] 0.028 | [3] -0.037 | [4] -0.013 | entinostat -0.084 | vorinostat -0.018 | citarinostat -0.031 | silmitasertib -0.025 | [6] -0.031

GCC2 (UniProt Q8IWJ2)
inactive: [1] -0.009 | [2] -0.005 | [3] 0.081 | [4] 0.009 | entinostat 0.03 | vorinostat -0.002 | citarinostat -0.066 | silmitasertib 0.212 | [5] 0.225 | [6] 0.009

HADHA (UniProt P40939)
UniProt P40939, sequence (P40939 whole entry, looked up): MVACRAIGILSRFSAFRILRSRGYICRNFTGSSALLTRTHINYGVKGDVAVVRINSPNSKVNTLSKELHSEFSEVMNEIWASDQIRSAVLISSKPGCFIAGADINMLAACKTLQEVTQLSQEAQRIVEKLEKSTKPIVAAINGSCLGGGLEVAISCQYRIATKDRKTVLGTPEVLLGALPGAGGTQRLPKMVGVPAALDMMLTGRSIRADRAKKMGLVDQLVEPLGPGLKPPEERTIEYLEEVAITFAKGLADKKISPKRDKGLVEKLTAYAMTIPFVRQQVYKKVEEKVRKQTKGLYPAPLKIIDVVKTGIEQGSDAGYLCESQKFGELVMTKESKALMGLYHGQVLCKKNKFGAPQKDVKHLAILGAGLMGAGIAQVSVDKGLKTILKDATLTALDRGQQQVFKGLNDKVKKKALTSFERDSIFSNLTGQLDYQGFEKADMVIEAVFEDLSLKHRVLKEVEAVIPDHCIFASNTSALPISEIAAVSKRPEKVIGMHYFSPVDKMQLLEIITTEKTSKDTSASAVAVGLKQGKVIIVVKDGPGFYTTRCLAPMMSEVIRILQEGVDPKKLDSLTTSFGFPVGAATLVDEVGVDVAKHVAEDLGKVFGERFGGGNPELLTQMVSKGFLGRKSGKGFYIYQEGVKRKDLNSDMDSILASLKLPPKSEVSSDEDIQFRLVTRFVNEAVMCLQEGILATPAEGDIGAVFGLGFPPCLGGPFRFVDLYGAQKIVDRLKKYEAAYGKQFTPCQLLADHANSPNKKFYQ
active: [5] 1.01
inactive: [1] -0.035 | [2] 0.033 | [3] 0.131 | [4] 0.125 | entinostat 0.045 | vorinostat -0.059 | citarinostat 0.018 | silmitasertib -0.1 | [6] -0.007

FLNA (UniProt P21333)
inactive: [1] -0.069 | [2] -0.069 | [3] -0.093 | [4] -0.072 | entinostat 0.042 | vorinostat 0.061 | citarinostat 0.062 | silmitasertib 0.11 | [5] -0.002 | [6] -0.032

GTF3A (UniProt Q92664)
inactive: [1] -0.04 | [2] -0.095 | [3] 0.046 | [4] -0.098 | entinostat -0.013 | vorinostat 0.026 | citarinostat 0.06 | silmitasertib 0.043 | [5] 0.011 | [6] -0.072

GTPBP6 (UniProt O43824)
inactive: [1] -0.052 | [2] -0.066 | [3] 0.017 | [4] -0.003 | entinostat -0.019 | vorinostat -0.1 | citarinostat 0.093 | silmitasertib -0.115 | [5] 0.086 | [6] -0.011

HIST2H3A (UniProt Q71DI3)
inactive: [1] 0.032 | [2] 0.286 | [3] 0.46 | [4] -0.077 | entinostat 0.196 | vorinostat 0.442 | citarinostat 0.006 | silmitasertib -0.084 | [5] 0.07 | [6] -0.02

IFRD1 (UniProt O00458)
inactive: [1] -0.035 | [2] -0.275 | [3] -0.058 | [4] -0.009 | entinostat -0.08 | vorinostat -0.25 | citarinostat -0.035 | silmitasertib 0.175 | [5] 0.022 | [6] -0.016

GTF2H3 (UniProt Q13889)
inactive: [1] -0.133 | [2] -0.152 | [3] 0.12 | [4] -0.063 | entinostat 0.141 | vorinostat 0.037 | citarinostat -0.049 | silmitasertib -0.004 | [5] -0.041 | [6] -0.015

GLS (UniProt O94925)
inactive: [1] -0.019 | [2] 0.152 | [3] -0.157 | [4] -0.093 | entinostat 0.039 | vorinostat 0.022 | citarinostat 0.068 | silmitasertib 0.008 | [5] -0.193 | [6] -0.032

HMGN1 (UniProt P05114)
UniProt P05114, sequence (P05114 whole entry, looked up): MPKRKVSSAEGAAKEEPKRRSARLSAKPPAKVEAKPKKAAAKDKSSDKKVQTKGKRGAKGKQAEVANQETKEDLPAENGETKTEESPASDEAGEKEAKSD
inactive: [1] 0 | [2] 0.024 | [3] 0.144 | [4] 0.03 | entinostat -0.053 | vorinostat -0.048 | citarinostat -0.096 | silmitasertib 0.037 | [5] -0.003 | [6] -0.023

HBZ (UniProt P02008)
UniProt P02008, sequence (P02008 whole entry, looked up): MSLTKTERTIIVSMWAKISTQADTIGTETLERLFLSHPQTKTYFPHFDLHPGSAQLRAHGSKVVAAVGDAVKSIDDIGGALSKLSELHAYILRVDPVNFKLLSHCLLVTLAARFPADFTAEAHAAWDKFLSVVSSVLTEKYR
inactive: [1] 0.03 | [2] -0.042 | [3] 0 | [4] 0.026 | entinostat 0.059 | vorinostat -0.022 | citarinostat 0.027 | silmitasertib -0.019 | [5] -0.055 | [6] -0.018

GNL1 (UniProt P36915)
inactive: [1] -0.045 | [2] -0.071 | [3] -0.114 | [4] -0.019 | entinostat 0.001 | vorinostat 0.008 | citarinostat 0.022 | silmitasertib -0.021 | [5] -0.005 | [6] -0.011

GALNT1 (UniProt Q10472)
UniProt Q10472, sequence (Q10472 whole entry, looked up): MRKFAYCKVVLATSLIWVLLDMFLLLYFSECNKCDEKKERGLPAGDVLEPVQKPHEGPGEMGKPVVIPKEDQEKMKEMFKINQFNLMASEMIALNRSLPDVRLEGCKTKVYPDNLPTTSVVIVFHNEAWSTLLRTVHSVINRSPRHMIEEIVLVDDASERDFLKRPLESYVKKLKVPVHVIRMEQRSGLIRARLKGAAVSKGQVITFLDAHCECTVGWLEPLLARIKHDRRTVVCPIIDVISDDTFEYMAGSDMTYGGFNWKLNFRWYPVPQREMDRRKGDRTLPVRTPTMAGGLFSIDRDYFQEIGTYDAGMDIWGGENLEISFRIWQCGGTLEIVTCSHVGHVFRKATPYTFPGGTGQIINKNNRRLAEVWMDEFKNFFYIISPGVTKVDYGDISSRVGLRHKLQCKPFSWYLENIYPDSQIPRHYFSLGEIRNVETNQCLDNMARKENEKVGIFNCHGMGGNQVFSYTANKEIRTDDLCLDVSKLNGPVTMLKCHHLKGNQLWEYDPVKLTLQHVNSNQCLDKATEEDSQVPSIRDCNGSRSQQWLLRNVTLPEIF
inactive: [1] -0.016 | [2] -0.012 | [3] -0.068 | [4] -0.016 | entinostat -0.027 | vorinostat 0.067 | citarinostat 0.011 | silmitasertib -0.007 | [5] -0.121 | [6] 0.046

GABPA (UniProt Q06546)
inactive: [1] -0.05 | [2] -0.057 | [3] -0.203 | [4] -0.042 | entinostat 0.108 | vorinostat 0.138 | citarinostat 0.139 | silmitasertib -0.007 | [5] -0.13 | [6] 0.008

GNG5 (UniProt P63218)
UniProt P63218, sequence (P63218 whole entry, looked up): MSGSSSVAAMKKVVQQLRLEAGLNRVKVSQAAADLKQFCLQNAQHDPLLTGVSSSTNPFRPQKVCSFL
inactive: [1] -0.029 | [2] 0.071 | [3] 0.056 | [4] 0.086 | entinostat 0.082 | vorinostat -0.127 | citarinostat -0.021 | silmitasertib 0.017 | [5] -0.156 | [6] -0.057

HECTD1 (UniProt Q9ULT8)
inactive: [1] -0.036 | [2] -0.087 | [3] -0.017 | [4] -0.01 | entinostat 0.042 | vorinostat 0.06 | citarinostat 0.123 | silmitasertib 0.075 | [5] -0.027 | [6] -0.17

FUCA1 (UniProt P04066)
UniProt P04066, sequence (P04066 whole entry, looked up): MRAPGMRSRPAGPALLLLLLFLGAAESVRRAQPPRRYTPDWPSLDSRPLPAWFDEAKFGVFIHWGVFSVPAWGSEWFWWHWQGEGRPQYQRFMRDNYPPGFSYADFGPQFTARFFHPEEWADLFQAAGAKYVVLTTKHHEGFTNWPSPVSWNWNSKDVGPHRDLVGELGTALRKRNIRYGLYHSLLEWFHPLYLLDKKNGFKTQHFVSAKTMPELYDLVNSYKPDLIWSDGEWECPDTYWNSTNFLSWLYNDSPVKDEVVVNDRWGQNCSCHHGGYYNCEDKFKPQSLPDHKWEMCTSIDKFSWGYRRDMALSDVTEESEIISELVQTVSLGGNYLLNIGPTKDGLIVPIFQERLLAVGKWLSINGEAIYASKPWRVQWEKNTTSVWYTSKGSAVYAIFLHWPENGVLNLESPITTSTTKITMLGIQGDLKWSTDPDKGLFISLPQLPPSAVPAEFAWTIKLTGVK
active: [3] -0.519 | [6] -0.372
inactive: [1] 0.028 | [2] -0.028 | [4] -0.03 | entinostat 0.014 | vorinostat 0.015 | citarinostat 0.096 | silmitasertib 0.019 | [5] -0.043

HOOK3 (UniProt Q86VS8)
UniProt Q86VS8, sequence (Q86VS8 whole entry, looked up): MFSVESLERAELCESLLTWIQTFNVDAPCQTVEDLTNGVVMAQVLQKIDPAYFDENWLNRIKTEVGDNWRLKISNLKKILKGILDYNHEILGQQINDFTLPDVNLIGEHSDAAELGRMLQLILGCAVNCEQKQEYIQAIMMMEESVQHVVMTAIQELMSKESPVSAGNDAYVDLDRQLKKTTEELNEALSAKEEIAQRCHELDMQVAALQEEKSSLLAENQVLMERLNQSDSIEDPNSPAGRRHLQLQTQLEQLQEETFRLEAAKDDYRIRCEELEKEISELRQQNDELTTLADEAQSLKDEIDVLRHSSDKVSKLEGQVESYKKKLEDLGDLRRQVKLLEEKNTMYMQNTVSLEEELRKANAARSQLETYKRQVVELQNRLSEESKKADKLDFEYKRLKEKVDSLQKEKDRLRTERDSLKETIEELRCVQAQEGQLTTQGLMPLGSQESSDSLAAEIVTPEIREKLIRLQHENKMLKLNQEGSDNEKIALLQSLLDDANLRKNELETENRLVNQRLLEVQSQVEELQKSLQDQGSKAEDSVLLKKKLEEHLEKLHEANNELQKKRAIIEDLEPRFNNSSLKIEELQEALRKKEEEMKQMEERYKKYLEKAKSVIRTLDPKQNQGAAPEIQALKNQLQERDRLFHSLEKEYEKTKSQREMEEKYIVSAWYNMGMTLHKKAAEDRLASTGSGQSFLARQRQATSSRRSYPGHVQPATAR
inactive: [1] 0.05 | [2] -0.077 | [3] -0.079 | [4] -0.081 | entinostat 0.063 | vorinostat 0.056 | citarinostat -0.022 | silmitasertib 0.101 | [5] -0.049 | [6] -0.05

FBXO6 (UniProt Q9NRD1)
UniProt Q9NRD1, sequence (Q9NRD1 whole entry, looked up): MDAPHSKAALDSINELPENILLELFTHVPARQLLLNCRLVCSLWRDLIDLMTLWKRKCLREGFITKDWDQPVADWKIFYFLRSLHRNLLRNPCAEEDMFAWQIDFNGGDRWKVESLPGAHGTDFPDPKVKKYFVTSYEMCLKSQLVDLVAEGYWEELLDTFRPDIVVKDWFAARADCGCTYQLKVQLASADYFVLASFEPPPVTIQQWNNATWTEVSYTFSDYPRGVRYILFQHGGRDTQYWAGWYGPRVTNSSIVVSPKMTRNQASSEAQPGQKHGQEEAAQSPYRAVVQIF
active: [3] 0.366
inactive: [1] -0.009 | [2] 0.034 | [4] 0.028 | entinostat 0.013 | vorinostat 0.074 | citarinostat 0.075 | silmitasertib 0.012 | [5] -0.017 | [6] 0.026

GNS (UniProt P15586)
UniProt P15586, sequence (P15586 whole entry, looked up): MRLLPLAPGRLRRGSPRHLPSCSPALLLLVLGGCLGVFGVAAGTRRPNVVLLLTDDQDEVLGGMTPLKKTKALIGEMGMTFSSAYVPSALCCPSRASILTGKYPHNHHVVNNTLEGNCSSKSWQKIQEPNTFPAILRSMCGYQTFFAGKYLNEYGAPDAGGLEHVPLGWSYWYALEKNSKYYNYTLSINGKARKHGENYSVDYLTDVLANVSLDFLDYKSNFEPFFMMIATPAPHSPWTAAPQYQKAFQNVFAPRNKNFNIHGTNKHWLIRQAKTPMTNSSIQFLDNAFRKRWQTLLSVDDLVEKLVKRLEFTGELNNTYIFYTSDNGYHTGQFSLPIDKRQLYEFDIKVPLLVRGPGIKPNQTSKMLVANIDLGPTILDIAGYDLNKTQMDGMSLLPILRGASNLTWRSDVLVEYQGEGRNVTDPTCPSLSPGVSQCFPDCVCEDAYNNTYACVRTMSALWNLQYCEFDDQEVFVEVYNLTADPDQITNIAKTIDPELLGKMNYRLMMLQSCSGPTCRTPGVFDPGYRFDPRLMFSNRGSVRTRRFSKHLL
inactive: [1] 0.002 | [2] 0 | [3] -0.109 | [4] 0.01 | entinostat -0.006 | vorinostat -0.036 | citarinostat 0.019 | silmitasertib -0.026 | [5] -0.049 | [6] 0.003

GSK3B isoform 2 (UniProt P49841)
inactive: [1] -0.027 | [2] -0.06 | [3] -0.055 | [4] -0.028 | entinostat 0.005 | vorinostat 0.023 | citarinostat 0.047 | silmitasertib 0.012
active: [5] 0.29

FANCD2 isoform 1 (UniProt Q9BXW9)
inactive: [1] 0.087 | [2] -0.189 | [3] -0.304 | [4] -0.034 | entinostat 0.022 | vorinostat 0.187 | citarinostat 0.11 | silmitasertib -0.109 | [5] -0.034 | [6] -0.039

FOXO3 (UniProt O43524)
UniProt O43524, sequence (O43524 whole entry, looked up): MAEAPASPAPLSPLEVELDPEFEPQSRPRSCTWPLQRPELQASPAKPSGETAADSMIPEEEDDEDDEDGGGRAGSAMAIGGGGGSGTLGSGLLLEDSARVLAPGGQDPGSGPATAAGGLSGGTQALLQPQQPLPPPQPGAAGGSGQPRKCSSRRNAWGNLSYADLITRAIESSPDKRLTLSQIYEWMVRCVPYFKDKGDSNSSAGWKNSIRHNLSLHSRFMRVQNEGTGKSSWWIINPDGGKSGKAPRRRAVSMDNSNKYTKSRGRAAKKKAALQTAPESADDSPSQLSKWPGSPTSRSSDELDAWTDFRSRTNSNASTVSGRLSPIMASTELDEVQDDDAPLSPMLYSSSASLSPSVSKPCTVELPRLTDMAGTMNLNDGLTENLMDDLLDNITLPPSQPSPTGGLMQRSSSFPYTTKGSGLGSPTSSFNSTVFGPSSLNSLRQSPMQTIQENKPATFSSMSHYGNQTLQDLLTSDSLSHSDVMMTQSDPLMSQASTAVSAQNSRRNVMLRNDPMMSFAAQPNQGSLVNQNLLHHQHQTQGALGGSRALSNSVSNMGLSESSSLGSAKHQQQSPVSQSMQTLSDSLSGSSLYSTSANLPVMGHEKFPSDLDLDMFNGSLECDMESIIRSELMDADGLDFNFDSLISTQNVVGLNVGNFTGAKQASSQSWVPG
inactive: [1] -0.395 | [2] -0.089 | [3] -0.025 | [4] -0.072 | entinostat -0.063 | vorinostat 0.222 | citarinostat 0.002 | silmitasertib -0.136 | [5] -0.046 | [6] 0.035

GLUD2 (UniProt P49448)
inactive: [1] -0.086 | [2] -0.03 | [3] -0.006 | [4] 0.027 | entinostat -0.053 | vorinostat -0.051 | citarinostat -0.07 | silmitasertib -0.136 | [5] -0.008 | [6] -0.017

FECH isoform 2 (UniProt P22830)
inactive: [1] -0.031 | [2] 0.171 | [3] 0.288 | [4] 0.021 | entinostat -0.01 | vorinostat -0.228 | citarinostat -0.031 | silmitasertib -0.035 | [5] 0 | [6] 0.38

GPAT4 (UniProt Q86UL3)
inactive: [1] -0.031 | [2] 0.002 | [3] -0.012 | [4] -0.028 | entinostat -0.107 | vorinostat -0.017 | citarinostat 0.004 | silmitasertib -0.005 | [5] -0.077 | [6] -0.068
